PME-1 primary – PME-1 inhibitors via competitive probe labeling, primary screen, biochemical, fluorescence polarization, FP-Rh probe, HTS; Protein phosphatase methylesterase 1 (Homo sapiens), Q9Y570; recombinant PME-1; inhibition, % at 5.9 µM; 320,000 compounds, 0.53% hits;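 active = inhibition above the campaign mean of all compounds plus 3 SD, cut at about 26% in these data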;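 also: competitive labeling of PME-1 active site by serine hydrolase directed probe; 0% = PME-1 with DMSO and 100% = wells lacking PME-1 enzyme; inhibitors block probe labeling so polarization falls and inhibition rises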
Target sequence (Q9Y570 whole entry, looked up): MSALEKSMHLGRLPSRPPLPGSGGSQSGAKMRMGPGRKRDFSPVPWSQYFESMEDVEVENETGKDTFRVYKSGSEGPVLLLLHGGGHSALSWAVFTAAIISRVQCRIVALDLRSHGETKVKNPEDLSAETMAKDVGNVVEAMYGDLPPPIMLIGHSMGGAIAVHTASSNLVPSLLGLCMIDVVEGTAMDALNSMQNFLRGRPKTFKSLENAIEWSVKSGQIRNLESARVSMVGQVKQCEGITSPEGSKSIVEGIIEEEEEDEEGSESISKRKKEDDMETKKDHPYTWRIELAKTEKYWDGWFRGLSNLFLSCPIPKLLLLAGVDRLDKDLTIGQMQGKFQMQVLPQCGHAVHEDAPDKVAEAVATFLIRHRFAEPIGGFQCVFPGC
LYPLA2 counter – LYPLA2 inhibitors, primary screen, counter-screen for PME1 inhibitor project, biochemical, fluorescence polarization, FP-Rh probe ABPP | inhibition, % at 5.9 µM | 320,000 compounds, 0.38% hits | AID 2177, 2009 | recombinant LYPLA2;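 active = inhibition above the screen-wide mean plus 3 SD, limit set per campaign, cut at about 26% in these data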;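 also: 0% = LYPLA2 with DMSO and 100% = wells lacking LYPLA2 enzyme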
Target sequence (O95372 whole entry, looked up): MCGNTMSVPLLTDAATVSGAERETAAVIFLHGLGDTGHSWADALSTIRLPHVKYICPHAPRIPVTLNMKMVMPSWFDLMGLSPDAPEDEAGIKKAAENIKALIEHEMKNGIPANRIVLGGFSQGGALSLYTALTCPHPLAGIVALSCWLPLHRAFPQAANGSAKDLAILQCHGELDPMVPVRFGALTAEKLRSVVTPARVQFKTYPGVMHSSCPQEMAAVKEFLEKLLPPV
PREPL inhibitor – PREPL enzyme inhibitors, primary screen, biochemical, fluorescence polarization | 320,000 compounds, 0.68% hits | recombinant PREPL, fluorescence polarization activity-based probe | inhibition, % at 5.96 µM | Prolyl endopeptidase-like (Homo sapiens), Q4J6C6; in the data active = inhibition above about 43%;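 also: 0% = enzyme with DMSO and 100% = wells lacking enzyme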
MEX-5 binding – MEX-5 zinc finger RNA-binding disruptors – biochemical, C. elegans, fluorescence polarization, MLPCN library, primary screen. MEX-5/FITC-TCR2 RNA binding; hits give low values. activity score (negative = inhibition of binding), % at 10 µM. 300,000 compounds, 0.38% hits. AID 1832, 2009;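 active = inhibition past about -25% in most replicates, and total fluorescence under double the plate's negative control median, limit read from the data; inconclusive = replicates evenly split on the limit, or fluorescence at least double controls; inactive = too little inhibition in most replicates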;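 also: 0% = DMSO and -100% = 5 µM competing unlabeled TCR2 RNA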
LYPLA1 inh – LYPLA1 inhibitors, primary screen, counter-screen for PME1 inhibitor project, biochemical, fluorescence polarization, FP-Rh probe ABPP. recombinant LYPLA1. inhibition, % at 5.9 µM. 320,000 compounds, 0.16% hits. Acyl-protein thioesterase 1 (Homo sapiens), O75608;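 active = inhibition above the mean of all tested compounds plus 3 SD, set per campaign, cut at about 14% in these data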;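 also: inhibitors block serine hydrolase probe labeling of LYPLA1 so polarization falls; 0% = enzyme with DMSO and 100% = wells lacking LYPLA1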
Fam108B inh – mouse Fam108B serine hydrolase inhibitors, primary screen, counter-screen for RBBP9 inhibitor project, biochemical, fluorescence polarization; inhibition, % at 9.51 µM; AID 1947, 2009; 300,000 compounds, 0.33% hits; recombinant Fam108B, FP-Rh probe fluorescence polarization;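 active = inhibition above the screen mean inhibition plus 3 SD, computed separately per campaign, cut at about 18% in these data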;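 also: inhibitors lower polarization as less probe binds the enzyme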
Fam108b confirm – mouse Fam108b serine hydrolase inhibitors, confirmation, counter-screen for RBBP9 inhibitor project, biochemical, fluorescence polarization, triplicate. inhibition, % at 9.51 µM. 930 compounds, 44% hits. shares compounds with Fam108B inh. recombinant Fam108b, FP-Rh probe fluorescence polarization;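 active = inhibition above a limit from the primary screen, the mean over all compounds plus 3 SD, cut at about 19% in these data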;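 also: 0% = median of active Fam108b wells and 100% = catalytically dead S170A mutant; inhibitors free the probe so polarization falls as inhibition rises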
Fam108b inh – inhibition of mouse Fam108b by HTS hits, late-stage follow-up, biochemical, gel-based ABPP, soluble recombinant form | shares compounds with Fam108B inh | fluorophosphonate probe | inhibition, % at 20 µM | 260 compounds, 44% hits; in the data active = inhibition above about 40%
LYPLA1 confirm – LYPLA1 inhibitors, retest, confirmation, counter-screen for PME1 inhibitor project, biochemical, fluorescence polarization, FP-Rh probe ABPP; shares compounds with LYPLA1 inh; recombinant LYPLA1; inhibition, % at 5.9 µM; 480 compounds, 69% hits; AID 2233, 2010;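 active = mean inhibition across replicates above the hit cutoff set in the primary screen, cut at about 15% in these data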;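 also: loss of FP-Rh probe labeling of LYPLA1 seen as lower polarization; 0% = LYPLA1 with DMSO and 100% = wells lacking LYPLA1 enzyme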
LYPLA2 conf – LYPLA2 inhibitors, retest, confirmation, counter-screen for PME1 inhibitor project, biochemical, fluorescence polarization, FP-Rh probe ABPP; 1,100 compounds, 72% hits; recombinant LYPLA2; shares compounds with LYPLA2 counter; AID 2232, 2010; inhibition, % at 5.9 µM;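 active = mean inhibition across replicates above the hit cutoff set in the primary screen, cut at about 26% in these data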;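 also: blocked labeling of the enzyme by serine hydrolase FP-Rh probe lowers polarization; 0% = enzyme with DMSO and 100% = wells lacking LYPLA2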
* marks the source's active call; other numbers are inactive results; ? = inconclusive; / = no result given. Rows were chosen to be rich in hits. Some 1.6% of all compounds tested hit in one or more screens of this group.

SMILES	PME-1 primary	LYPLA2 counter	PREPL inhibitor	MEX-5 binding	LYPLA1 inh	Fam108B inh	Fam108b confirm	others
O=C(O)c1ccc(S(=O)(=O)/N=C2\C=C(Nc3ccccc3F)C(=O)c3ccccc32)cc1	26	26*	31	-42*	7	49*	66*	Fam108b inh=85*;LYPLA2 conf=75*
COc1ccc(N=C2NC(=O)S/C2=C\c2ccc(N(C)C)cc2)cc1	47*	33*	28	2	28*	32*	28*	LYPLA1 confirm=27*;LYPLA2 conf=18
COC(=O)c1cc(NC(=O)c2ccc(C)cc2)c(=O)oc1C	-3	1	12	1	-2	7	/
COc1cc(C=C2C(=O)c3ccccc3C2=O)ccc1O	0	2	9	-2	0	8	/
O=C1c2cccc3c(O)ccc(c23)C(=O)N1c1ccc(Cl)cc1	37*	33*	29	-41*	20*	20*	12	LYPLA1 confirm=15*;LYPLA2 conf=17
Cn1c(=O)c(Nc2ccc(Cl)cc2)c2c3c(cccc31)C(=O)c1ccccc1-2	31*	33*	21	-41*	20*	32*	34*	Fam108b inh=0;LYPLA1 confirm=34*;LYPLA2 conf=25
Cc1c(C(=O)NCCCn2ccnc2)oc2ccccc12	7	5	14	1	1	5	/
Cc1c(CN(C)C)c2c(n1C)C(=O)c1ccc(Br)cc1-2	9	-1	16	-5	2	1	/
CCCn1nc([N+](=O)[O-])c(C(C#N)c2nc3ccccc3s2)c(Cl)c1=O (stereo not drawn)	36*	17	20	-11	-1	31*	31*	Fam108b inh=0
CCc1oc2ccccc2c1C(=O)c1cc(Br)c(O)c(Br)c1	6	0	-5	-5	-1	11	/
COc1ccc2c(c1)C(=NNc1ccc(C(=O)O)cc1)c1cc(OC)ccc1-2	-34	37*	27	-1	28*	30*	30*	Fam108b inh=0;LYPLA1 confirm=19*;LYPLA2 conf=18
C=CCN1C(=O)c2cccc3c(N4CCCCC4)ccc(c23)C1=O	0	-8	3	?	-2	2	/
CS(=O)c1ccccc1COC(=O)Nc1ccc(Cl)cc1 (stereo not drawn)	2	3	-13	4	0	4	/
Oc1ccc(N=Cc2ccc(-c3cccs3)s2)cc1	51*	29*	22	1	10	28*	62*	Fam108b inh=0;LYPLA2 conf=8
CCOC(=O)c1cc2c(=O)n3ccccc3nc2n(CCOC)c1=NC(=O)c1ccncc1	3	6	7	-1	5	-2	/
CC1CCCCN1S(=O)(=O)c1ccc(C(=O)Nc2ccccc2-c2nc3ccccc3[nH]2)cc1 (stereo not drawn)	28*	8	-8	3	-6	32*	72*
CC(N=C1NS(=O)(=O)c2ccccc21)C(=O)Nc1ccc(F)cc1Cl (stereo not drawn)	2	8	15	/	0	/	/
Cc1coc2c1C(=O)C(=O)c1c-2ccc2c(C)cccc12	8	39*	3	-5	10	19*	15	LYPLA2 conf=9
CC(C)Oc1ccc(N2CC(C(=O)Nc3ccc4c(c3)OCO4)CC2=O)cc1 (stereo not drawn)	1	-1	-1	1	0	3	/
CCCCNc1ncnc2sc3c(c12)CCN(CCC)C3	8	-5	24	4	-2	-4	/
CC(=O)N1CCCc2ccc(NS(=O)(=O)c3ccc(C)cc3)cc21	5	4	20	-3	1	4	/
COc1ccc([C@H]2/C=C\CN(C(=O)C3CC3)[C@@H](C)C(=O)N2Cc2ccc(F)cc2)cc1	-1	3	-5	2	-2	4	/
COc1cccc2c1C(=O)c1c(O)c3c(c(O)c1C2=O)C[C@@](O)(C(=O)CO)C[C@@H]3O[C@H]1C[C@H](N)[C@@H](O)[C@H](C)O1	46*	41*	30	?	57*	36*	35*	Fam108b inh=35;LYPLA1 confirm=56*
CC[C@@]1(c2ccccc2)C(=O)N(C(=O)OC)N1C(=O)OC	3	3	3	2	1	1	/
Cc1cccc(NC(=O)COc2cccc3c2CCN(Cc2ccccc2)C3=O)c1C	4	3	8	4	-3	-1	/
SMILES	PME-1 primary	LYPLA2 counter	PREPL inhibitor	MEX-5 binding	LYPLA1 inh	Fam108B inh	Fam108b confirm	others
Cc1cc(N/N=C/c2c(O)ccc3ccccc23)nc(-c2ccccc2O)n1	57*	46*	28	1	4	70*	103*	LYPLA2 conf=-15
CC/C(=C1/C(=O)CC(C)(C)C(C(=O)OC)C1=O)N1CCCC1 (stereo not drawn)	3	-1	12	0	2	2	/
CCN(CC)c1ccc(/C=C(\C#N)C(=O)c2ccc(Br)cc2)cc1	15	26	-8	-16	32*	61*	54*	Fam108b inh=0;LYPLA1 confirm=77*
Cc1cc(N/N=C/c2ccccc2O)c2ccccc2n1	6	2	27	-7	-4	9	/
O=C1c2ccccc2-c2onc3ccc(NCCCn4ccnc4)c1c23	109*	112*	110*	?	105*	122*	150*	Fam108b inh=80*;LYPLA1 confirm=109*;LYPLA2 conf=117*
Cc1ccc(N2C(=O)c3ccc(C(=O)N4CCN(c5ccc(C)c(C)c5)CC4)cc3C2=O)cc1	4	5	5	1	3	-1	/
Nc1nccc(-c2cc(-c3ccc(Cl)cc3Cl)no2)n1	-4	-4	14	1	-2	-5	/
O=C1C(CSCc2ccccc2)NC(=S)N1c1ccccc1 (stereo not drawn)	89*	50*	-7	2	29*	71*	3	LYPLA1 confirm=1;LYPLA2 conf=-3
COc1ccc(C(=O)N/C(=C\c2ccc(SC)cc2)C(=O)NCCCn2ccnc2)cc1OC	/	/	0	/	/	/	/
Oc1c(Br)cc(/C=N/Nc2nncc3ccccc23)cc1Br	5	-5	7	-2	1	19*	23*
CCn1c(CSc2nccn2C)nc2cc(C(=O)O)ccc21	25	26	20	-19	26*	20*	59*	Fam108b inh=0;LYPLA1 confirm=24*

Screening results: PubChem BioAssay, several laboratories
